G9a block: inhibitors of human histone lysine methyltransferase G9a; G9a H3K9 monomethylation, AlphaScreen, 2 h; hit rate 8.8% among 350,000; Potency, µM (top dose mostly 102 µM), hits mostly inhibitors; also: nearly all actives have a fitted effect of over 75% in size
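Signal arises when biotinylated H3K9 peptide, once monomethylated, bridges streptavidin donor and antibody-captured acceptor beads. Enzyme at 20 nM was preincubated 15 min with test compounds; peptide 500 nM and SAM 20 uM then reacted for 2 h.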
GLS inhibitor: blocks human kidney-isoform glutaminase activity. O94925. GLS enzymatic activity, qHTS titration. Potency, µM (series often up to 45.5 µM), actives largely listed as inhibitors. hit rate 0.21% among 410,000. AID 624170
Target sequence (O94925 whole entry, looked up, canonical isoform): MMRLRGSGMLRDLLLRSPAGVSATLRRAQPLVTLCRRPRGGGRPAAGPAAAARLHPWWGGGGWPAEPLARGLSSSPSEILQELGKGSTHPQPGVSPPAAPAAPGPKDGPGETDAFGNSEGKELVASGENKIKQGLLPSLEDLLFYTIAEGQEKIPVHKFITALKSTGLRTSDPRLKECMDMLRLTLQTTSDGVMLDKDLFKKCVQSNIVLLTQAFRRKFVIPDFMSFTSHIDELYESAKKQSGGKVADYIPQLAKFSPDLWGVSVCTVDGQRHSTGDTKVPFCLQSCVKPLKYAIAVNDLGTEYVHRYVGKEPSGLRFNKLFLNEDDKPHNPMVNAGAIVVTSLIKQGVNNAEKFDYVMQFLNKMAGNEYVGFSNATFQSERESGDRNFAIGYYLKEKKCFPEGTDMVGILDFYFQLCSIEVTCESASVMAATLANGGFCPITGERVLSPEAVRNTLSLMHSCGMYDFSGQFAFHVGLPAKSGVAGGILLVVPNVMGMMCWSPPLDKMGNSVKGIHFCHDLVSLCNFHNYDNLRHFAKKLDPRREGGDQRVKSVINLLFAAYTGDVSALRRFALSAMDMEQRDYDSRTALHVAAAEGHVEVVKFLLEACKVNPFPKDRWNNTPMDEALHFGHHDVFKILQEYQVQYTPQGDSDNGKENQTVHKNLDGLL
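hKGA; 45 mM KH2PO4 pH 8.2 + 0.02% Tween-20; cpd via pin tool; 1 mM Gln soln; GluOx/HRP/Amplex Red; RT 30 min; fluor. t0 & final.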
L3MBTL1 block: inhibitors of human L3MBTL1; Q9Y468; AlphaScreen L3MBTL1–H3K9me1 peptide binding; Potency, µM (titrated, usually from 57.1 µM), most hits filed as inhibitors; hit rate 0.66% among 230,000; AID 485360; also: nearly all actives have a fitted effect of over 60% in size
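AlphaScreen assay: L3MBTL1 (50 nM final) was preincubated 30 min at room temperature with biotinylated H3(1-15)K9me1 peptide (75 nM final), then 30 min with library compounds; streptavidin donor and nickel chelate acceptor beads (10 ug/mL final) added, 30 min dark.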
HP1b chromo inh: blocks HP1-beta chromodomain binding to methylated histone tails. P83916. AlphaScreen HP1-beta / biotin-H3K9me3 peptide binding. hit rate 0.56% among 390,000. Potency, µM (series often up to 114 µM), most hits filed as inhibitors; also: nearly all actives have a fitted effect of over 70% in size
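Compound inhibition of the preformed complex between 50 nM HP1-beta and 50 nM biotinylated H3K9me3 peptide was read by AlphaScreen. Buffer was PBS pH 7.4 with 0.01% Tween-20. Incubations ran 30 min at room temperature, with 10 ug/mL donor/acceptor beads.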
BAZ2B block: inhibitors of human BAZ2B bromodomain; Q9UIF8; Potency, µM (doses to about 114 µM), hits mostly inhibitors; hit rate 4.4% among 360,000; AlphaScreen BAZ2B-H3K14Ac peptide displacement; also: nearly all actives have a fitted effect of over 60% in size
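Compounds, titrated to a top concentration of 110 uM, were incubated 30 min at room temperature with preformed BAZ2B/acetyl-K14 H3 peptide complex (50 nM each). Proximity signal was measured by AlphaScreen after 20 min with beads.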
JMJD2A Tudor: JMJD2A Tudor domain (human) inhibition. O75164. AlphaScreen JMJD2A-Tudor / H3K4me3 peptide binding. Potency, µM (top dose mostly 114 µM), usual class: inhibitors. hit rate 4.4% among 390,000. AID 504339; also: nearly all actives have a fitted effect of over 50% in size
Numbers stand for hits; . = inactive; ? = inconclusive; / = not tested or not shown; [ ] = another dose, or the depositor's remark. Most compounds without a hit are left out; they make up all but 10% or so of the library. Calls follow the shape of the dose curve; as a rule, active = well fitted curve in the direction sought with a large enough effect; inconclusive = small, poorly fitted or top-dose-only effect, or another doubt; inactive = no such curve, though single readings can be large; an effect the other way counts as inactive or inconclusive.

SMILES | G9a block | GLS inhibitor | L3MBTL1 block | HP1b chromo inh | BAZ2B block | JMJD2A Tudor
CCCN(CCC)c1nn2c(=O)c(C(=O)NCc3cc(Br)ccc3OC)cnc2s1 | . | . | / | . | . | .
CCOc1ccc(N2CC(C(=O)NCCc3ccc(S(N)(=O)=O)cc3)CC2=O)cc1 (stereo not given) | 25µM | . | / | . | . | .
O=C(O)c1ccc(S(=O)(=O)c2ccc3c(c2)C(=O)N(NC(=O)c2ccncc2)C3=O)cc1 | 50.1µM | . | / | . | . | .
CCN(Cc1ccccc1)C(=O)Nc1ccc2c(c1)N(C)C(=O)c1ccccc1S2 | . | . | / | . | . | .
CCCc1cc(=O)[nH]c(SCC(=O)NC)n1 | . | . | . | . | . | .
COc1ccc(CN2CCCC(C(=O)N3CCCC3)C2)c(OC)c1OC (stereo not given) | / | . | / | / | / | /
S=c1[nH]nc(NCCCN2CCOCC2)s1 | 1.3µM | ? | . | ? | 32µM | 3.5µM
Cc1ccc(N2C(=O)CC(Sc3nc4ccccc4o3)C2=O)cc1Cl (stereo not given) | 11.2µM | . | . | . | . | ?
O=C(COC(=O)c1ccccc1O)NCCCc1ccccc1 | . | . | / | . | . | 79.4µM
Cc1ccc(C(=O)CSc2nc(N)cc(=O)[nH]2)cc1C | . | . | . | . | . | .
CCOc1ccc2nc(SCC(=O)N3CCCCCC3)c(C#N)cc2c1 | .[12.7 µM] | . | / | . | ? | .
Cc1c(CCC(=O)NCCCn2ccnc2)c(=O)oc2c(C)c3occ(C(C)(C)C)c3cc12 | / | . | / | . | 25µM | ?
COc1ccc(S(=O)(=O)c2cn(C)c3cc(N4CCCC4)c(F)cc3c2=O)cc1 | . | . | / | . | . | .
CCN(CCNC(=O)c1ccc(C#N)cc1)c1cccc(C)c1 | 13µM | . | / | . | . | .
COCCn1ccc2c(OCC(=O)Nc3ccccc3F)cccc2c1=O | ? | . | / | . | . | .
O=C1NC(=S)S/C1=C/c1ccc(N2CCOCC2)o1 | 4.47µM | . | 31.6µM | 35.5µM | 20µM | 39.8µM
Cc1ccn2cc(CNS(=O)(=O)c3ccc4ccccc4c3)nc2c1 | 71µM | . | / | . | . | .
COc1ccccc1NC(=O)c1oc2ccccc2c1NC(=O)Cc1cccs1 | . | . | / | . | . | .
O=C(O)CN1C(=O)/C(=C\c2cccc(OCc3ccccc3)c2)SC1=S | .[0.501 µM] | . | .[2.29 µM] | ? | 56.2µM | ?
CN(C)c1ccc(CN(C(=O)C2COc3ccccc3O2)C2CCS(=O)(=O)C2)cc1 (stereo not given) | 45µM | . | . | . | 56µM | ?
O=C1c2oc3ccc(Cl)cc3c(=O)c2C(c2ccccn2)N1CCCN1CCOCC1 (stereo not given) | 20µM | . | . | . | ? | .
CCCC(c1nnnn1C1CCCC1)N1CCN(C(=O)c2ccco2)CC1 (stereo not given) | ? | . | . | . | ? | ?
CCOc1ccccc1NC(=O)Cn1c(=O)n(CCCCC(=O)NCCCOC)c(=O)c2ccccc21 | . | . | / | . | 79µM | .
Cc1ccc(CNC(=O)CS(=O)Cc2nc(-c3cccs3)oc2C)cc1 (stereo not given) | 50.1µM | . | / | . | . | .
Cc1nn(-c2ccccc2)c(C)c1/C=C/C(=O)OCC(=O)Nc1ccc(C(N)=O)cc1 | .[12.7 µM] | . | . | . | . | .
SMILES | G9a block | GLS inhibitor | L3MBTL1 block | HP1b chromo inh | BAZ2B block | JMJD2A Tudor
O=C(Nc1ccc(Br)cc1)c1ccc(F)c(S(=O)(=O)N2CCc3ccccc32)c1 | . | . | / | . | . | .
COc1ccc(-c2n[nH]c(=S)nc2-c2ccc(OC)cc2)cc1 | ? | . | / | . | ? | .
CCN(CC)c1nc2c(S(=O)(=O)c3ccccc3)nnn2c2ccc(Cl)cc12 | . | . | / | . | . | .
COc1cc(CN(C)CCc2ccccn2)cc(OC)c1OC | ? | . | . | ? | 20µM | 7.9µM
COc1ccc(CCNc2nc(C)c(C(C)=O)s2)cc1OC | 4µM | . | / | ? | ? | ?
CCOC(=O)C1CCCN(CC(O)COc2ccc(OC)cc2C(C)(C)C)C1 (stereo not given) | 12.6µM | . | . | 7.94µM | 50.1µM | ?
COc1ccc2c(c1)sc1nc(=O)ccn12 | .[0.501 µM] | . | .[2.29 µM] | . | . | .
CC(=O)Nc1ccc(-n2cc(-c3ccccc3)[nH]c2=S)cc1 | 1.41µM | . | . | ? | ? | 0.891µM
Cc1ccc(C)c(N2CCN(C(c3ccc(N(C)C)cc3)c3nnnn3C(C)(C)C)CC2)c1 (stereo not given) | 4.47µM | . | . | . | . | ?
CC(C)=CCN1CCN(Cc2cccnc2)CC1CCO (stereo not given) | . | . | . | . | . | .
CN1/C(=C\C(=O)CSc2nnc(NCc3ccccc3)s2)C(C)(C)c2ccccc21 | 3.2µM | . | . | . | ? | ?
C/C(=N\Nc1nc(C)c(C)s1)c1ccc([N+](=O)[O-])cc1 | 18µM | . | . | ? | 35µM | ?
OCCCN1CCN(CCCOc2ccccc2-c2ccccc2)CC1 | . | . | . | . | . | .
CCOC(=O)c1ccc(NC(=O)c2c(NCc3cccc(OC)c3OC)sc3c2CCC3)cc1 | 14µM | . | / | . | . | .
O=C(Nc1ccc(N2CCCCC2)cc1)c1ccc2ccccc2n1 | 28µM | . | / | ? | ? | 20µM
Brc1ccccc1OCCNCc1ccccc1 | 7.9µM | . | / | ? | 50µM | ?
CCc1ccccc1NC(=O)Cn1ccn(-c2cc(C)cc(C)c2)c(=O)c1=O | . | . | / | . | . | .
Cc1cc(OCCn2cnc3ccccc3c2=O)cc(C(C)C)c1 | . | . | . | . | . | 79µM
CC(=O)CC1OC(=O)C(Br)=C1NCc1ccccc1 (stereo not given) | 35.5µM | . | . | . | . | .
CCCCC#Cc1nc(N)c2ncn([C@@H]3O[C@H](C(=O)NCC)[C@@H](O)[C@H]3O)c2n1 | .[12.7 µM] | / | / | / | / | /
Cc1cc(O)c(/C=N/c2ccccn2)c(=O)o1 | 14µM | . | ? | . | ? | 79µM
CN1CCN(c2ccc(-c3cccc(NC(=O)COc4ccccc4)c3)nn2)CC1 | ? | . | . | . | . | .
Cn1cnc2c(=O)oc3ccc(S(=O)(=O)Nc4ccc(F)cc4)cc3c21 | . | . | / | . | . | .
COc1ccc(C(=O)c2cn(Cc3ccccc3F)c3cc4c(cc3c2=O)OCCO4)cc1OC | . | . | / | . | . | .
Cc1ccc(Cn2c(CNC(=O)c3cccc(C)c3)nc3ccccc32)cc1 | . | . | / | . | . | .
SMILES | G9a block | GLS inhibitor | L3MBTL1 block | HP1b chromo inh | BAZ2B block | JMJD2A Tudor
CCOC(=O)N1CCN(C(=S)NC(=O)c2ccc(F)cc2)CC1 | 28.2µM | . | . | . | ? | .
COc1cc(C)ccc1OCCSc1nc2ccc(NC(=O)c3ccco3)cc2s1 | ? | . | / | . | . | .
CC=C1C2C=C(C)CC1(N)c1ccc(=O)[nH]c1C2 (stereo not given) | . | / | / | / | / | /
Cc1cc(C)cc(OCC(=O)OCCN2C(=O)c3ccccc3C2=O)c1 | 56µM | . | / | . | . | .
Cc1ccccc1OCCCN1CCCC1 | 40µM | . | . | . | . | 3.5µM
CCCCC(=O)NC(c1ccc(N(C)C)cc1)c1ccc2cccnc2c1O (stereo not given) | 40µM | . | ? | ? | 20µM | 18µM
